This is part of a sample that, as a whole, favours compounds with a hit. Of some 83,000 tested, about 20% had one in any assay.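 Method: cells in 96-well plates; compound added at one concentration; 48 h incubation; percent growth measured; values under 10 scored active.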 Unmarked numbers belong to inactive results. The source made the active and inactive calls.
Experiments:
Assay in all cases: NCI-60 one-dose screen, 48 h (100 = growth as untreated, 0 = no growth, -100 = all killed)
SK-MEL-2 melanoma = conditions: 10 µM unless noted
EKVX NSCLC = conditions: 10 µM unless noted
SN12C renal = conditions: 10 µM unless noted
UO-31 renal = conditions: 10 µM unless noted
TK-10 renal = conditions: 10 µM unless noted
ACHN renal = conditions: 10 µM unless noted
CAKI-1 renal = conditions: 10 µM unless noted
A498 renal = conditions: 10 µM unless noted
CCRF-CEM leukemia = conditions: 10 µM unless noted
MOLT-4 leukemia = conditions: 10 µM unless noted
SR leukemia = conditions: 10 µM unless noted
RPMI-8226 leukemia = conditions: 10 µM unless noted
OVCAR-8 ovarian = conditions: 10 µM unless noted
OVCAR-5 ovarian = conditions: 10 µM unless noted
OVCAR-4 ovarian = conditions: 10 µM unless noted
SK-OV-3 ovarian = conditions: 10 µM unless noted
IGROV1 ovarian = conditions: 10 µM unless noted
OVCAR-3 ovarian = conditions: 10 µM unless noted
HS 578T breast = conditions: 10 µM
NCI/ADR-RES ovarian = conditions: 10 µM unless noted

| SMILES | growth (SK-MEL-2 melanoma) | growth (EKVX NSCLC) | growth (SN12C renal) | growth (UO-31 renal) | growth (TK-10 renal) | growth (ACHN renal) | growth (CAKI-1 renal) | growth (A498 renal) | growth (CCRF-CEM leukemia) | growth (MOLT-4 leukemia) | growth (SR leukemia) | growth (RPMI-8226 leukemia) | growth (OVCAR-8 ovarian) | growth (OVCAR-5 ovarian) | growth (OVCAR-4 ovarian) | growth (SK-OV-3 ovarian) | growth (IGROV1 ovarian) | growth (OVCAR-3 ovarian) | growth (HS 578T breast) | growth (NCI/ADR-RES ovarian) |
| --- | --- | --- | --- | --- | --- | --- | --- | --- | --- | --- | --- | --- | --- | --- | --- | --- | --- | --- | --- | --- |
| C=C(CN1CC=CCC1)[C@@H]1CC[C@]2(C(=O)OC)CC[C@]3(C)[C@H](CC[C@@H]4[C@@]5(C)CC[C@H](OC(C)=O)C(C)(C)[C@@H]5CC[C@]43C)[C@@H]12 | 103% | 109% | 92.8% | 86.4% | 121% | 102% | 81.2% | 113% | 82.7% | 82.1% | 69.4% | 50% | 103% | 118% | 91.3% | 103% | 91.8% | 92.5% | 109% | 107% |
| COc1ccc2[nH]c(C(=O)OCc3ccc4cccc(O)c4n3)cc2c1 | -20.3% (active) | -78% (active) | -74.8% (active) | -100% (active) | -89.2% (active) | -98.4% (active) | -97.6% (active) | 36.5% | 4.41% (active) | -11.5% (active) | -3.51% (active) | -45.9% (active) | 0.942% (active) | -66.6% (active) | -59.2% (active) | 68.4% | -91.2% (active) | -84.8% (active) | -8.82% (active) | -18.9% (active) |
| c1ccc(C(Nc2ccccn2)(c2ccccc2)c2ccccc2)cc1 | 74.5% | 38.1% | 75.9% | 35.4% | 85.5% | 69.3% | 63.3% | 72% | 81.2% | 66.3% | 97% | 34.7% | 70.4% | 77.6% | 79.9% | 67.5% | 88.7% | 82% | 93.4% | 63.3% |
| C/C(=N\NC(=S)N1CCCCC1)c1ccccn1 | 34.3% | -4.33% (active) | 21% | -13.6% (active) | 22.4% | 17.3% | -4% (active) | -13.5% (active) | 8.62% (active) | -3.73% (active) | -7.37% (active) | -19.4% (active) | 16% | 29.3% | -30.6% (active) | 27.6% | 11.2% | -12.9% (active) | 16.8% | 15.2% |
| Nc1ccc(N(O)/C=C2\C=CC=CC2=O)cc1N | 108% | 96.4% | 101% | 62.5% | 133% | 76.3% | 100% | 88.9% | 57.6% | 73% | 95.3% | 52.8% | 95.4% | 71.1% | 99.6% | 107% | 80.2% | 89.1% | 94.2% | 82% |
| CCCc1cc2c(cc1CN(Cc1cc3c(cc1CCC)OCO3)C(=N)OCC)OCO2 | 81.3% | 75% | 80% | 67.3% | 72.9% | 90.4% | 83.5% | 97.6% | 80.4% | 93.5% | 91.2% | 55.2% | 82.4% | 98.9% | 77.9% | 92.7% | 63.3% | 69.1% | 73.1% | 91.2% |
| Oc1c(C(c2ccc(F)cc2)N2CCCCC2)ccc2cncnc12 (stereo not given) | -16.6% (active) | 16.9% | 10% | 11% | 9.03% (active) | 10.9% | 19% | -8.07% (active) | 18.5% | 13.1% | 15.7% | 22.1% | 8.68% (active) | 22.3% | 5.59% (active) | -14.9% (active) | 9.64% (active) | 11.1% | 13% | 20.3% |
| CCCNC(=S)N/N=C(\C)c1ccccn1 | 69.8% | 12.1% | 31.6% | -0.774% (active) | 47.4% | 10.8% | 6.68% (active) | 30.8% | 15.9% | 6.93% (active) | 10% | 20% | 25.2% | 49.3% | 14.8% | 29.3% | 9.27% (active) | 41.4% | 32.9% | 11.5% |
| CC(CN1CCN(C)CC1)CN1c2ccccc2Sc2ccc(C(F)(F)F)cc21 (stereo not given) | 70% | 70.4% | 47.2% | 39.2% | 21% | 38.1% | 37.3% | 60.3% | 25.2% | 15.9% | -23.2% (active) | 71.3% | 71.9% | 68% | 54.5% | 92.4% | 10.9% | 42.9% | 60.7% | 52.8% |
| CNCc1ccccc1CN(CC(=O)Nc1ccc2c(c1)CC1(C2)C(=O)Nc2ncccc21)C(=O)C(C)(C)C (stereo not given) | 104% | 100% | 103% | 88.1% | 103% | 107% | 91.6% | 122% | 116% | 103% | 110% | 106% | 98.9% | 109% | 104% | 108% | 92.4% | 114% | 95.9% | 108% |
| O=C(/C=C/c1cccc([N+](=O)[O-])c1)c1ccc(Nc2nc(N3CCCCC3)nc(N3CCCCC3)n2)cc1 | 105% | 92.3% | 96.3% | 75.1% | 108% | 102% | 89.6% | 80.9% | 104% | 93.4% | 90.6% | 7.95% (active) | 95.2% | 110% | 97.6% | 97.4% | 88.1% | 91.5% | 103% | 103% |
| N[C@@H](CO)C(=O)O | 116% | 84.3% | 101% | 83.4% | 125% | 107% | 91.2% | 85.3% | 94.8% | 101% | 103% | 96.9% | 99.8% | 104% | 109% | 111% | 110% | 98.4% | 117% | 95.4% |
| N#Cc1nc(-c2ccc(Cl)cc2)cc(-c2ccc(Nc3nc(N4CCCCC4)nc(N4CCCCC4)n3)cc2)c1N | 106% | 91.8% | 104% | 80% | 120% | 96.8% | 83.8% | 110% | 107% | 99.2% | 105% | 111% | 96.5% | 113% | 110% | 90.9% | 91.4% | 105% | 94.1% | 102% |
| CN1CCN(Cc2ccc(NC(=O)c3cnc(F)c(C#Cc4cnc(N)c5ncccc45)c3)cc2C(F)(F)F)CC1 | -30.1% (active) | 23.7% | 11.7% | 7.5% (active) | 28.7% | 10.1% | 13.1% | -25.8% (active) | 18.2% | 8.73% (active) | 13.4% | 18.2% | 29.6% | 37.2% | 16.6% | 3.65% (active) | 13.9% | 46.2% | -10.1% (active) | 29.9% |
| COCCCNCC(=O)Nc1c(C)cccc1C | 112% | 104% | 104% | 88.4% | 113% | 102% | 105% | 110% | 98.6% | 103% | 100% | 108% | 107% | 104% | 111% | 112% | 140% | 122% | 124% | 105% |
